# Measurements taken from PubChem BioAssay AID651937 (The Scripps Research Institute Molecular Screening Center, 2012).
# Some of the results follow. Unmarked numbers belong to inactive results. Calls of active or inactive are those of the source. Cut-off read from the data, not from the text of the source: active = IC50 below about 9 µM; inactive = the rest.
# Assay: compound binding to PGV04 antibody – biochemical, TR-FRET, distinct HIV envelope site, counter-screen for PG9 antibody binder project, dose response (AID 651937)
# Conditions: TR-FRET binding to control antibody PGV04
row,SMILES,IC50
1,COc1ccc(-c2c(C)nn3c(N4CCC(C(=O)N5CCCCC5)CC4)cc(C)nc23)cc1OC,56.5 µM
2,O=C(Oc1ccccc1)Oc1ccc2c(c1)oc(=O)c1ccccc12,2.5 µM (active)
3,Cc1cccc(Nc2nc3c(S(=O)(=O)c4ccccc4)nnn3c3ccccc23)c1C,2.86 µM (active)
4,COC(=O)C1=C(C)N(Cc2ccccc2C(F)(F)F)C(=NCc2ccc(OC)cc2)NC1c1cccc(C(F)(F)F)c1 (configuration not stated),> 67 µM
5,CC1(C)Cc2ccccc2-c2[nH]c(=S)[nH]c(=O)c21,38.1 µM
6,O=C(Nc1nnc(-c2ccccc2F)s1)c1ccccc1F,14.3 µM
7,S=c1[nH]c2ccccc2c2ccccc12,36.4 µM
